{"source": "PubChem BioAssay (NCATS)", "key": {"[1]": {"test": "ZIKV-mCherry secondary qHTS for Zika virus inhibitors (AID 1347158); further: top concentration of the series differs between compounds", "summary_of_the_method": "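Compounds were tested in Vero monkey kidney cells infected with recombinant mCherry-expressing Zika virus at MOI 1 for 48-72 h at 37 °C. Fixed cells were nuclear-stained and imaged, and infection rate was taken as the fraction of mCherry-positive cells.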"}, "[2]": {"system": "Zika virus NS2B-NS3 protease (linked)", "test": "384 well plate NINDS AMC confirmatory qHTS for Zika virus inhibitors (AID 1347163);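 further: fluorescence of AMC released from Ac-VKTGKR-AMC peptide cleaved by the protease; top concentration of the series differs between compounds; nearly all actives have a fitted effect of over 50% in size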", "summary_of_the_method": "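Fluorescence at 355/460 nm was read after 25 minutes of cleavage of 30 microM Ac-VKTGKR-AMC at room temperature, in the dark. Before substrate addition, compounds (up to 1 mM final) sat ~15 minutes with 5, 30 or 60 nM linked protease. Signals were normalized to no-enzyme and no-inhibitor wells.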"}, "[3]": {"biological_target": "Cytochrome P450 2D6 (Homo sapiens) (UniProt P10635)", "sequence (P10635 whole entry, looked up)": "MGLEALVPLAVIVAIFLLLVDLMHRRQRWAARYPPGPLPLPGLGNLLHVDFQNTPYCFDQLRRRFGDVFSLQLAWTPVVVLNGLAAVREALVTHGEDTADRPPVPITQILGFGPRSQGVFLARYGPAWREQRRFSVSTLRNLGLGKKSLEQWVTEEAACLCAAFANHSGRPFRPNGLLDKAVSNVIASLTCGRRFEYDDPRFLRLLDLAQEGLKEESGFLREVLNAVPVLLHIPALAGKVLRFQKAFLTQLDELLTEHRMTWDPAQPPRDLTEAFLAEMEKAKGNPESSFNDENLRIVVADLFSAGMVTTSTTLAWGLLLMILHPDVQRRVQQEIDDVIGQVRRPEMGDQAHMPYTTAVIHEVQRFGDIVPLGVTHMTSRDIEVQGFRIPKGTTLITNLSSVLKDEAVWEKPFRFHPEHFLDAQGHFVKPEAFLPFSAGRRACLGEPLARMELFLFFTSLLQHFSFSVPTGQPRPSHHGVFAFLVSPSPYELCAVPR", "test": "Cytochrome P450 family 2 subfamily D member 6 (CYP2D6) small molecule antagonists: luciferase biochemical (cell-free) qHTS assay (AID 1645840; active means well fitted curve in the direction sought with a large enough effect in the repeat runs; an effect the other way counts as inactive or inconclusive; further: potency means the concentration at half of the fitted maximal effect; nearly all actives have a fitted effect of over 55% in size)", "summary_of_the_method": "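P450-Glo CYP2D6 system: proluciferin substrate converted by enzyme to luciferin, read by luminescence proportional to activity. Enzyme-substrate mix with compound 10 min at room temperature, then NADPH regeneration 1 h before detection reagent.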"}, "[4]": {"biological_target": "Cytochrome P450 2C9 (Homo sapiens) (UniProt P11712)", "sequence (P11712 whole entry, looked up)": "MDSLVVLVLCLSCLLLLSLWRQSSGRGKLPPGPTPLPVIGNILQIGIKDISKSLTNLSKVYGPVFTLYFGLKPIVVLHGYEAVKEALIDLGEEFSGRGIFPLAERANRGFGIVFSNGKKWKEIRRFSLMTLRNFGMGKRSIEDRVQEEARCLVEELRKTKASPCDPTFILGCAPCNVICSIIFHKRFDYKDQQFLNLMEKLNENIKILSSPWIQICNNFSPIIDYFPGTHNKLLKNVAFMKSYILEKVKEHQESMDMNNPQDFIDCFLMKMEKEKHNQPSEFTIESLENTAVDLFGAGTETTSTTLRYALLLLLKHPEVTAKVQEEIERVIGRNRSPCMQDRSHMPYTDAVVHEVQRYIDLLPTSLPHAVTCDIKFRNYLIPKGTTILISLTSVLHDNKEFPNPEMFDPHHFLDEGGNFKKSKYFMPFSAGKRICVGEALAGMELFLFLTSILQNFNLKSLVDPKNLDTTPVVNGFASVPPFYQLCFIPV", "test": "Cytochrome P450 family 2 subfamily C member 9 (CYP2C9) small molecule antagonists: luciferase biochemical (cell-free) qHTS assay (AID 1645842; active means well fitted curve in the direction sought with a large enough effect in the repeat runs; an effect the other way counts as inactive or inconclusive; further: potency means the concentration at half of the fitted maximal effect; nearly all actives have a fitted effect of over 55% in size)", "summary_of_the_method": "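P450-Glo CYP2C9 system: proluciferin substrate with enzyme in mix containing 0.4% BSA, 10 min at room temperature, then NADPH regeneration solution added and incubated 1 h at 37C. Detection reagent stopped reaction; luminescence read after 20 min as RLU.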"}, "[5]": {"test": "Confirmatory screen GU Rhodamine qHTS for Zika virus inhibitors qHTS (AID 1347157); further: nearly all actives have a fitted effect of over 70% in size; further: potency means the concentration at half of the fitted maximal effect", "summary_of_the_method": "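Unlinked NS2B/NS3, 25 nM; Rhod110 peptide, 1.5 microM; compounds, up to 114 microM. Reaction run 15 min at RT in 10 mM Tris-HCl pH 8.0, 0.01% Tween 20; kinetic fluorescence change fitted with a 4-parameter Hill model.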"}, "[6]": {"test": "Tertiary RLuc qRT-PCR qHTS assay for Zika virus inhibitors (AID 1347169); further: top concentration of the series differs between compounds; nearly all actives have a fitted effect of over 55% in size", "summary_of_the_method": "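Orthogonal cell-based infection assay using recombinant ZIKV-RLuc (Cambodian) in Vero cells; compound added prior to virus at MOI 1-2. Incubation lasts 48-72 hrs at 37 degrees C before live-cell Renilla substrate is added and luminescence measured.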"}, "[7]": {"test": "Confirmatory screen NINDS Rhodamine qHTS for Zika virus inhibitors (AID 1347161);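 further: purified Zika NS2B-NS3 protease with linked NS2B cofactor domain and Rhodamine110 peptide substrate; series mostly up to about 110 µM; nearly all actives have a fitted effect of over 60% in size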", "summary_of_the_method": "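Kinetic fluorescence (Ex 480 nm, Em 540 nm) over 15 min with 1.5 microM Rhodamine110 peptide and 25 nM linked protease.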"}, "[8]": {"system": "Zika virus NS2B-NS3 protease (linked construct)", "test": "384 well plate NINDS Rhodamine confirmatory qHTS for Zika virus inhibitors (AID 1347164); further: top concentration of the series differs between compounds; nearly all actives have a fitted effect of over 65% in size", "summary_of_the_method": "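Compounds are incubated about 15 minutes with linked protease (5, 30 or 60 nM final). Rhodamine 110-tagged Ac-LKRR substrate (10 microM final) is added and fluorescence measured after 25 minutes.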"}}, "note": "Inconclusive results are not listed. Entries that show only a call come without a potency. A number with no mark means an inactive call. Calls of active or inactive are those of the source. Unless noted, the call rests on the fitted dose curve; in most records, active means well fitted curve in the direction sought with a large enough effect; inconclusive means small, poorly fitted or top-dose-only effect, or another doubt; inactive means no such curve, though single readings can be large; an effect the other way counts as inactive or inconclusive.", "data": [{"compound": "Cc1ccc(Nc2nnc(-c3ccc(C)c(S(=O)(=O)NCc4nc5ccccc5[nH]4)c3)c3ccccc23)cc1", "values": [{"measurement": "Potency", "setting": "[1]", "value": "inactive"}, {"measurement": "Potency", "setting": "[2]", "value": "inactive"}, {"measurement": "Potency", "setting": "[3]", "value": "6.01 µM (active)"}, {"measurement": "Potency", "setting": "[4]", "value": "5.35 µM (active)"}]}, {"compound": "O=C(Nc1ccc(C(=O)OCc2cc(=O)n3nc(C4CC4)sc3n2)cc1)c1ccccc1", "values": [{"measurement": "Potency", "setting": "[5]", "value": "inactive"}, {"measurement": "Potency", "setting": "[6]", "value": "inactive"}]}, {"compound": "O=C(Nc1cccc(C(=O)OCc2cc(=O)n3c4c(sc3n2)CCCC4)c1)c1cccc(Cl)c1", "values": [{"measurement": "Potency", "setting": "[5]", "value": "inactive"}, {"measurement": "Potency", "setting": "[6]", "value": "inactive"}]}, {"compound": "CC(C)c1nn2c(=O)cc(COC(=O)c3ccc(NC(=O)COc4ccccc4)cc3)nc2s1", "values": [{"measurement": "Potency", "setting": "[5]", "value": "inactive"}, {"measurement": "Potency", "setting": "[7]", "value": "inactive"}, {"measurement": "Potency", "setting": "[6]", "value": "inactive"}]}, {"compound": "CCOC(=O)c1ccc(CN(Cc2ccc(F)cc2)S(=O)(=O)c2ccc(F)c(C(=O)Nc3ccccc3C(F)(F)F)c2)cc1", "values": [{"measurement": "Potency", "setting": "[5]", "value": "inactive"}, {"measurement": "Potency", "setting": "[7]", "value": "inactive"}, {"measurement": "Potency", "setting": "[6]", "value": "inactive"}]}, {"compound": "O=C(OCc1cc(=O)n2nc(C3CC3)sc2n1)c1ccc(NC(=O)c2ccccc2Cl)cc1", "values": [{"measurement": "Potency", "setting": "[5]", "value": "50.1 µM (active)"}, {"measurement": "Potency", "setting": "[2]", "value": "inactive"}, {"measurement": "Potency", "setting": "[8]", "value": "inactive"}, {"measurement": "Potency", "setting": "[6]", "value": "inactive"}]}]}
